target: Histone H2B type 1-L (UniProt Q99880); test: cross-link between two proteins; cross-linking mass spectrometry

Row | Substance | listed as a hit
1 | Large ribosomal subunit protein eL6, Q02878 | yes
2 | Large ribosomal subunit protein uL18, P46777 | yes
3 | Small ribosomal subunit protein eS8, P62241 | yes

From article PMC12701074
